Screens deposited in PubChem by The Scripps Research Institute Molecular Screening Center.
Hits are enriched below; roughly 1.9% of the tested compounds scored in any of these assays.
PLCb3 inh – human PLC-beta3 inhibitors, primary screen, biochemical, fluorescence; inhibition, % at 12.2 µM; Purified PLC-beta3, fluorogenic substrate; 1-phosphatidylinositol 4,5-bisphosphate phosphodiesterase beta-3 (Homo sapiens), Q01970; 370,000 compounds, 0.18% hits; in the data active = inhibition above about 11%
MsrA act – bovine MsrA enzyme activators, primary screen, biochemical, absorbance, HTS. Methionine sulfoxide reductase A (Bos taurus). activation, % at 10.6 µM. 360,000 compounds, 0.3% hits. purified bovine MsrA, absorbance read-out. AID 602163, 2012; in the data active = activation above about 7.5%
PLCg1 inh – PLC-gamma1 enzyme inhibitors, primary screen, biochemical, fluorescence, purified enzyme. 1-phosphatidylinositol 4,5-bisphosphate phosphodiesterase gamma-1 (Homo sapiens), P19174. fluorogenic substrate. inhibition, % at 12.2 µM. 370,000 compounds, 0.84% hits. AID 720700, 2013; in the data active = inhibition above about 9.5%
Target sequence (P19174 whole entry, looked up): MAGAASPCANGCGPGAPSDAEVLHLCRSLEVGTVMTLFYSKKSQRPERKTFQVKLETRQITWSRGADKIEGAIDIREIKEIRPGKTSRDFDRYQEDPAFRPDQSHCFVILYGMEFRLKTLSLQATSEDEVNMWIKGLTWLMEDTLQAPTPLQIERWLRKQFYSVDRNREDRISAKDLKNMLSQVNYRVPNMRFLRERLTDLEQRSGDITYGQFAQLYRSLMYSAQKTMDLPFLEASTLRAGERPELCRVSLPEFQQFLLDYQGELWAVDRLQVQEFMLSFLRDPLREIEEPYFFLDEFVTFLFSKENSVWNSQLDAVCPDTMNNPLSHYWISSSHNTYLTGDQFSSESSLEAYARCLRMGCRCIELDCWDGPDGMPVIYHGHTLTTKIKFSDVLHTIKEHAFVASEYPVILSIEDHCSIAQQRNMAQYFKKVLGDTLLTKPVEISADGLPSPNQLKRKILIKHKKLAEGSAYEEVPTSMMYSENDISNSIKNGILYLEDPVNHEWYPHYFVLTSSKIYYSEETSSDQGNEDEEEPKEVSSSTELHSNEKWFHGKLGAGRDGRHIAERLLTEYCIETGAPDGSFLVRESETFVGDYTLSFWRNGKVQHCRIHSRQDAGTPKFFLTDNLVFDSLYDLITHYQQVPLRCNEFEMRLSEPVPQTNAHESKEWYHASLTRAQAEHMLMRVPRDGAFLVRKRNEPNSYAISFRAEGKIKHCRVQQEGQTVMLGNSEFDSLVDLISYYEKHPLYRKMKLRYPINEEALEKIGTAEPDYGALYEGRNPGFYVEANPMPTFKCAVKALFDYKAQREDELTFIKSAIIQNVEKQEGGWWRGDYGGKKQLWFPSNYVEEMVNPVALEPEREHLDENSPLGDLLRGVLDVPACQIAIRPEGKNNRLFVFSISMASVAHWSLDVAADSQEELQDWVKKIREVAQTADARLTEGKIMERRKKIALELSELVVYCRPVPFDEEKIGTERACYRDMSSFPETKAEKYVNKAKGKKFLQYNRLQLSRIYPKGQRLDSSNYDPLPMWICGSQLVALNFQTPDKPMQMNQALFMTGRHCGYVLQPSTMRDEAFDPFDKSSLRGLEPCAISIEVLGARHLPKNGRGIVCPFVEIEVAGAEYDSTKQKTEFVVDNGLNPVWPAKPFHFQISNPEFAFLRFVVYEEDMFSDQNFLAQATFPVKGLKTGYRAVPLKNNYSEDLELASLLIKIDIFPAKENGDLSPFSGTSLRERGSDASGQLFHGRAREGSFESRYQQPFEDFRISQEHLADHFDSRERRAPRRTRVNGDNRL
MsrA inh – bovine MsrA enzyme inhibitors, primary screen, biochemical, absorbance, HTS | inhibition, % at 15.5 µM | purified bovine MsrA, absorbance read-out | 360,000 compounds, 0.75% hits | Methionine sulfoxide reductase A (Bos taurus)
MsrA conf – bovine MsrA inhibitors, retest, confirmation, biochemical, absorbance, HTS. shares compounds with MsrA inh. purified bovine MsrA, absorbance read-out. inhibition, % at 15.5 µM. 2,300 compounds, 41% hits. AID 651822, 2012;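 also: coupled to thioredoxin reductase with NADPH and selenocystamine and DMSO as substrate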
Large screens that a line does not name were inactive (follow-up assays come after a bar, where shown). Rule as the data show it, unless noted: active = inhibition above about 4.5%; inactive = the rest.

O=C(N/N=C/c1c[nH]c2ccccc12)c1[nH]c2ccc(Br)cc2c1-c1ccccc1	MsrA inh 5.1 | MsrA conf inactive
Oc1ccc(/C=N/NC(=S)N/N=C/c2ccc(O)cc2)cc1	MsrA inh 6.4 | MsrA conf 7.2
CSc1ccc(/C=C(/NC(=O)c2ccco2)C(=O)NCc2ccco2)cc1	MsrA inh 6.3 | MsrA conf inactive
CCOC(=O)c1cccc(NC(=O)CN(C)S(=O)(=O)c2ccc(C)c(C)c2)c1	none (no result: MsrA act, MsrA inh)
Cc1ccc(S(=O)(=O)Oc2ccccc2/C=N/O)cc1	none
CC(=O)Oc1ccc(OC(C)=O)c2c1CC(C)=C(C)C2	none
Oc1ccc(/C=N\Nc2nncc(-c3ccccc3)n2)cc1	MsrA inh 5.8 | MsrA conf inactive
Cc1cc(-c2ccc(/C=N/n3cnnc3)o2)ccc1Cl	MsrA inh 4.8 | MsrA conf inactive
O=C(CC(=O)c1ccccc1)c1ccccc1	none
CCN(c1ccccc1)c1nc2nonc2nc1NCCO	MsrA inh 13 | MsrA conf 9.4
O=C(O)[C@@H]1C[C@@H](O)CN1	none (no result: MsrA act)
COc1cccc(N=c2oc3ccccc3cc2-c2nc3ccccc3[nH]2)c1	MsrA inh 5.2 | MsrA conf inactive
CCOC(=O)N/N=C\C=C\c1ccc2c(c1)OCO2	MsrA inh 7.3 | MsrA conf 4.7
COc1cc2c(cc1OC)-c1cc(Nc3ccc(C)cc3)nc(=O)n1CC2	none
O=c1c2ccccc2[nH]c(=S)n1CCCN1CCOCC1	none
Cc1cc(-c2nc3ccccc3s2)ccc1N	MsrA inh 4.7 | MsrA conf inactive
CCOc1ccccc1-n1c(=S)sc2c(=O)n(-c3ccc(F)cc3)c(SCC(=O)O)nc21	MsrA inh 5.6 | MsrA conf inactive
O=C(Nc1cc(Cl)ccc1F)C1CCCN(c2nnc(-n3cccc3)s2)C1 (stereo unspecified)	none (no result: MsrA act, MsrA inh)
NS(=O)(=O)c1ccc(N/N=C/c2ccccn2)c([N+](=O)[O-])c1	MsrA inh 5.9 | MsrA conf inactive
O=C(O)c1ccccc1C(=O)Nc1ccc(Nc2ccc([N+](=O)[O-])cc2[N+](=O)[O-])cc1	MsrA inh 5.1 | MsrA conf inactive
COc1ccc(C(C)C)cc1-c1cccc2nncn12	none
COc1ccc(/C=C/C2=NN(Cc3ccccc3)C(=O)CC2)cc1	none
Cc1cc(C)nc(Nc2ncc(O)n2-c2ccc(Br)cc2)n1	MsrA inh 8.1 | MsrA conf inactive
C=CCN1N=C(/C=C/c2ccc(OC)cc2)CCC1=O	MsrA inh 7.8 | MsrA conf 4.6
CC(C)(C)OC(=O)N/N=C\C=C\c1ccc2c(c1)OCO2	MsrA inh 5.1 | MsrA conf inactive
COc1ccc(Nc2cc3n(c(=O)n2)CCc2cc(OC)c(OC)cc2-3)cc1	MsrA inh 5.5 | MsrA conf inactive
Cc1cc(/C=C(\C#N)C(=O)NCc2ccco2)c(C)n1-c1ccc(C(=O)O)cc1	MsrA inh 6.8 | MsrA conf inactive
CC1(C)CC(c2nc(-c3ccc([N+](=O)[O-])cc3)cs2)CCO1 (stereo unspecified)	MsrA inh 4.8 | MsrA conf inactive
CCCCc1c(-c2ccccc2OC)ncn1Cc1ccc(C(C)(C)C)cc1	none (no result: MsrA act)
Cc1c(CC(=O)O)c(=O)oc2cc3c(cc12)CCC(C)(C)O3	none
CCOC(=O)c1cc(C(=O)c2cc(F)ccc2O)coc1=N	none
COc1ccc(/C=C/C(=O)NC(=S)Nc2ccc(S(=O)(=O)Nc3cc(C)on3)cc2)cc1	MsrA inh 5.0 | MsrA conf 5.7
Cc1cccc(Nc2c([N+](=O)[O-])cc(C(=O)N3CC(=O)Nc4ccccc43)cc2[N+](=O)[O-])c1	MsrA inh 4.7 | MsrA conf inactive
N#Cc1ccccc1S(=O)(=O)N1CCN(c2nc(-c3cccs3)nc3ccccc23)CC1	none (no result: MsrA act, MsrA inh)
COc1cc2c(cc1OC)CSC1C(=O)N(C)C(SC2)C(=O)N1C	none (no result: MsrA act, MsrA inh)
COc1ccc(/C=N/NC(=O)c2c(C)nc3ccccn23)cc1[N+](=O)[O-]	none
CCOC(=O)C1=CCN(S(=O)(=O)c2ccccc2Br)C1c1ccc(Cl)cc1 (stereo unspecified)	none (no result: MsrA act)
Cc1ccc2cc(/C=N/NC(=O)CN3CCOCC3)c(Cl)nc2c1	MsrA inh 5.0 | MsrA conf inactive
C(=N\n1cnnc1)/c1cn(-c2cccs2)nc1-c1ccccc1	MsrA inh 4.8 | MsrA conf inactive
COC(=O)N1[C@H](C)C=C[C@]1(Cc1ccccc1)C(=O)NCCCNc1ncc(C(F)(F)F)cc1Cl	MsrA inh 37 | MsrA conf 37
Cc1ccc(C)c(NC(=O)CNC(=O)N2CC(=O)Nc3ccccc32)c1	none
CCCCCCN[C@H]1CCC2C3CC=C4C[C@@H](O)CC[C@]4(C)C3CC[C@@]21C (stereo partly specified)	none
COc1ccc(C2CC(=O)C(c3ccc(F)cc3)=CN2Cc2ccccc2)cc1 (stereo unspecified)	none (no result: MsrA act)
CCOC(=O)/C(C#N)=C1\C=CN(C)C(C)=N1	MsrA inh 6.0 | MsrA conf inactive
CC1C[N+](=C2C=C(N3CCOCC3)CC(C)(C)C2)CC(C)O1 (stereo unspecified)	MsrA inh 11 | MsrA conf 6.7
CNC(=O)C[C@H]1C(=O)N(c2ccc(Br)cc2)C[C@@H]1CSC	MsrA inh 5.6 | MsrA conf inactive
Cc1ccc(-c2cc(C(F)F)nc(N3CCOCC3)n2)cc1	MsrA inh 11 | MsrA conf 9.7
OCCOCCn1c(-c2ccccc2)nc(=S)c2c1CCCC2	MsrA inh 5.9 | MsrA conf inactive
CC(CC(=O)c1ccccc1)=NCCCN=C(C)CC(=O)c1ccccc1	MsrA inh 5.2 | MsrA conf inactive
CC(/C=N/NC(=O)c1sc(N)nc1C)=C\c1ccccc1	MsrA inh 6.7 | MsrA conf inactive
CCOc1cccc(Nc2cc3n(c(=O)n2)CCc2cc(OC)c(OC)cc2-3)c1	none
C/C(=N\Nc1ccc(S(N)(=O)=O)cc1[N+](=O)[O-])c1ccccc1O	MsrA inh 9.9 | MsrA conf 4.7
COc1ccccc1CNc1nc(NCc2cccc(OC)c2OC)c2sccc2n1	none
COC(=O)N1Cc2ccnnc2CC1c1ccccc1-c1ccc(F)cc1 (stereo unspecified)	none (no result: MsrA act)
COC(=O)[C@]12C[C@H](CC(=O)NCC34CC5CC(CC(C5)C3)C4)C(=O)N(Cc3ccc(Cl)cc3Cl)C1=C[C@H](C1CCCC1)O[C@@H]2C	none (no result: MsrA act, MsrA inh)
Cc1ccc(CNCc2cc(Cl)ccc2O)cc1	none
CCN(CC)c1ccc(-c2nc3cnccc3n2C)cc1	MsrA inh 5.4 | MsrA conf inactive
CCOC(=O)C(/C=C(\C#N)C(=O)OCC)=C(/N)N1CCN(c2ccccc2)CC1	MsrA inh 6.8 | MsrA conf 5.3
CCCNC(=O)C1(C)CCN(CCS(=O)(=O)c2ccc(C)cc2)C1 (stereo unspecified)	none
N#Cc1c(N2CCCC2)ccc(Br)c1Cl	MsrA inh 6.0 | MsrA conf 9.0
COc1cc(/C=N/NC(=O)C(Cc2c[nH]c3ccccc23)NC(=O)OCC(C)C)cc([N+](=O)[O-])c1O (stereo unspecified)	none
Cc1ccc(C(C(=O)NC2CCCCC2)N(Cc2cccnc2)C(=O)C2COc3ccccc3O2)o1 (stereo unspecified)	none
O=C(CN1CCN(Cc2ccccc2)CC1)N/N=C\C=C/c1ccco1	MsrA inh 6.9 | MsrA conf 5.5
CN(CCc1ccccc1)C(=O)CC1C(=O)NCCN1Cc1ccccn1 (stereo unspecified)	none
